Measured values: PubChem BioAssay AID1159580 (chemical genetic matrix, 2015)
Where “and” joins values, the source holds several entries; their conditions need not be identical. Identical values can stand only once. The whole screen tested about 5,500 compounds, of which about 2,000 (36%) were called active. Roughly 18% stayed inconclusive and do not appear here. Rule as the data show it: active = normalized growth mostly below about 0.91 (no sharp cut-off); inconclusive = no clear call, values can overlap the other calls; inactive = mostly above about 0.92. Some of the results follow.

Assay: chemical genetic growth profiling, strain panel (AID 1159580);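 also: tested at 20 µM; growth read once vehicle control cultures reached saturation at 30 °C; 1 = growth at the plate median or of vehicle wells; lower values mean less growth of the strain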
Details: S. cerevisiae deletion strains, growth OD

Measured: normalized growth

O=C(O)/C=C(\CC(=O)O)C(=O)O
inactive: locus YAL013W, strain DEP1, stronger effect = lower value 0.995 | locus YAL021C, strain ccr4, stronger effect = lower value 0.998 | locus YAL026C, strain drs2, stronger effect = lower value 1 | locus YAL030W, strain snc1, stronger effect = lower value 0.993 | locus YBL061C, strain skt5, stronger effect = lower value 0.994 | locus YBR009C, strain hhf1, stronger effect = lower value 1 | locus YBR021W, strain FUR4, stronger effect = lower value 0.981 | locus YBR023C, strain chs3, stronger effect = lower value 0.992 | locus YBR171W, strain sec66, stronger effect = lower value 0.989 | locus YBR229C, strain ROT2, stronger effect = lower value 0.993 | locus YBR231C, strain swc5, stronger effect = lower value 0.998 | locus YBR279W, strain paf1, stronger effect = lower value 1.01 | locus YCL011C, strain gbp2, stronger effect = lower value 1 | locus YCL016C, strain dcc1, stronger effect = lower value 1.01 | locus YCL029C, strain bik1, stronger effect = lower value 0.968 | locus YCL061C, strain MRC1, stronger effect = lower value 0.987 | locus YCL069W, strain vba3, stronger effect = lower value 1 | locus YCR088W, strain abp1, stronger effect = lower value 0.99 | locus YDL005C, strain med2, stronger effect = lower value 0.98 | locus YDL035C, strain GPR1, stronger effect = lower value 1 | locus YDL040C, strain nat1, stronger effect = lower value 0.985 | locus YDL074C, strain BRE1, stronger effect = lower value 0.998 | locus YDL101C, strain DUN1, stronger effect = lower value 1 | locus YDL134C, strain PPH21, stronger effect = lower value 1.01 | locus YDL185W, strain tfp1, stronger effect = lower value 1 | locus YDL192W, strain arf1, stronger effect = lower value 0.997 | locus YDR001C, strain nth1, stronger effect = lower value 0.995 | locus YDR069C, strain doa4, stronger effect = lower value 1.01 | locus YDR101C, strain arx1, stronger effect = lower value 0.991 | locus YDR137W, strain rgp1, stronger effect = lower value 1.02 | locus YDR159W, strain sac3, stronger effect = lower value 0.96 | locus YDR162C, strain NBP2, stronger effect = lower value 1.05 | locus YDR195W, strain ref2 0.969 | locus YDR297W, strain sur2, stronger effect = lower value 0.996 | locus YDR318W, strain mcm21, stronger effect = lower value 0.981 | locus YDR334W, strain swr1, stronger effect = lower value 0.981 | locus YDR335W, strain msn5, stronger effect = lower value 0.999 | locus YDR388W, stronger effect = lower value 0.973 | locus YDR392W, strain spt3, stronger effect = lower value 0.992 | locus YDR502C, strain sam2, stronger effect = lower value 0.984 | locus YEL003W, strain gim4, stronger effect = lower value 1 | locus YEL037C, strain rad23, stronger effect = lower value 0.994 | locus YEL061C, strain CIN8 (second series), stronger effect = lower value 1 | locus YEL061C, strain CIN8, stronger effect = lower value 0.996 | locus YER015W, strain faa2, stronger effect = lower value 0.998 | locus YER016W, strain bim1, stronger effect = lower value 0.984 | locus YER110C, stronger effect = lower value 0.982 | locus YER111C, strain swi4, stronger effect = lower value 0.991 | locus YER155C, strain BEM2 (second series), stronger effect = lower value 0.983 | locus YER155C, strain BEM2, stronger effect = lower value 0.989 | locus YER167W, strain BCK2, stronger effect = lower value 0.978 | locus YFR010W, strain ubp6, stronger effect = lower value 0.991 | locus YGL078C, strain dbp3, stronger effect = lower value 0.984 | locus YGL086W, strain mad1, stronger effect = lower value 0.987 | locus YGL167C, strain pmr1, stronger effect = lower value 0.986 | locus YGL173C, strain kem1, stronger effect = lower value 0.997 | locus YGL227W, strain vid30, stronger effect = lower value 0.98 | locus YGL240W, strain doc1, stronger effect = lower value 0.974 | locus YGL248W, strain PDE1, stronger effect = lower value 1.03 | locus YGL253W, strain hxk2, stronger effect = lower value 1 | locus YGR135W, strain pre9, stronger effect = lower value 1.02 | locus YGR252W, strain gcn5, stronger effect = lower value 1.03 | locus YHR013C, strain ard1, stronger effect = lower value 0.999 | locus YHR027C, strain rpn1, stronger effect = lower value 0.993 | locus YHR030C, strain SLT2, stronger effect = lower value 0.987 and 1.01 | locus YHR079C, strain IRE1 (second series), stronger effect = lower value 0.968 | locus YHR079C, strain IRE1, stronger effect = lower value 1.01 | locus YHR094C, strain hxt1, stronger effect = lower value 0.968 | locus YHR129C, strain ARP1, stronger effect = lower value 1 | locus YHR142W, strain chs7, stronger effect = lower value 1.01 | locus YHR200W, strain rpn10, stronger effect = lower value 0.991 | locus YIL066C, strain RNR3, stronger effect = lower value 1.01 | locus YIL073C, strain SPO22, stronger effect = lower value 0.952 | locus YIL125W, strain kgd1, stronger effect = lower value 0.979 | locus YIR030C, strain dcg1, stronger effect = lower value 0.97 | locus YJL092W, strain hpr5, stronger effect = lower value 0.994 | locus YJL095W, strain BCK1 (second series), stronger effect = lower value 0.997 | locus YJL095W, strain BCK1, stronger effect = lower value 1.05 and 1 | locus YJL115W, strain asf1, stronger effect = lower value 0.998 | locus YJL129C, strain trk1, stronger effect = lower value 0.996 | locus YJL134W, strain LCB3, stronger effect = lower value 0.993 | locus YJL154C, strain vps35, stronger effect = lower value 0.994 | locus YJL164C, strain tpk1, stronger effect = lower value 1.02 | locus YJL166W, strain qcr8, stronger effect = lower value 0.998 | locus YJL168C, strain set2, stronger effect = lower value 0.969 | locus YJL187C, strain SWE1 (second series), stronger effect = lower value 1.02 | locus YJL187C, strain SWE1, stronger effect = lower value 0.997 | locus YJR043C, strain POL32, stronger effect = lower value 1 | locus YJR066W, strain TOR1, stronger effect = lower value 0.972 | locus YJR075W, strain HOC1, stronger effect = lower value 1.03 | locus YKL009W, strain mrt4, stronger effect = lower value 0.957 | locus YKL068W, stronger effect = lower value 0.981 | locus YKL085W, strain MDH1 (second series), stronger effect = lower value 0.989 | locus YKL085W, strain MDH1, stronger effect = lower value 0.989 | locus YKL160W, strain elf1, stronger effect = lower value 0.993 | locus YKR001C, strain vps1, stronger effect = lower value 0.956 | locus YKR026C, strain gcn3, stronger effect = lower value 0.993 | locus YKR091W, strain srl3, stronger effect = lower value 0.999 | locus YLL001W, strain dnm1, stronger effect = lower value 1.01 | locus YLL026W, stronger effect = lower value 0.988 | locus YLL041C, strain sdh2, stronger effect = lower value 1 | locus YLR027C, strain aat2, stronger effect = lower value 0.996 | locus YLR039C, strain RIC1, stronger effect = lower value 1.02 | locus YLR058C, strain SHM2, stronger effect = lower value 1.01 | locus YLR102C, strain apc9, stronger effect = lower value 0.974 | locus YLR113W, strain HOG1, stronger effect = lower value 1.01 | locus YLR221C, strain rsa3, stronger effect = lower value 0.976 | locus YLR258W, strain gsy2, stronger effect = lower value 0.986 | locus YLR262C, strain YPT6 (second series), stronger effect = lower value 1.01 | locus YLR262C, strain YPT6, stronger effect = lower value 1.02 | locus YLR268W, strain sec22, stronger effect = lower value 0.977 | locus YLR320W, strain mms22, stronger effect = lower value 0.982 | locus YLR330W, strain CHS5, stronger effect = lower value 0.99 | locus YLR342W, strain FKS1 (second series), stronger effect = lower value 0.99 | locus YLR342W, strain FKS1, stronger effect = lower value 0.987 | locus YLR357W, strain rsc2, stronger effect = lower value 0.991 | locus YLR370C, strain arc18, stronger effect = lower value 0.997 | locus YLR371W, strain rom2, stronger effect = lower value 0.972 | locus YLR384C, strain iki3, stronger effect = lower value 0.984 | locus YLR418C, strain cdc73, stronger effect = lower value 1.01 | locus YML016C, strain PPZ1, stronger effect = lower value 0.986 | locus YML032C, strain rad52, stronger effect = lower value 0.986 | locus YML120C, strain ndi1, stronger effect = lower value 1 | locus YML124C, strain tub3, stronger effect = lower value 0.97 | locus YMR058W, strain fet3, stronger effect = lower value 0.997 | locus YMR078C, strain ctf18, stronger effect = lower value 0.975 | locus YMR125W, strain sto1, stronger effect = lower value 0.997 | locus YMR129W, stronger effect = lower value 0.996 | locus YMR205C, strain PFK2, stronger effect = lower value 1.01 | locus YMR223W, strain ubp8, stronger effect = lower value 0.996 | locus YMR231W, strain pep5, stronger effect = lower value 0.967 | locus YMR307W, strain GAS1, stronger effect = lower value 1.06 | locus YNL067W, strain RPL9B, stronger effect = lower value 1.03 | locus YNL071W, strain lat1, stronger effect = lower value 1 | locus YNL128W, strain TEP1, stronger effect = lower value 1 | locus YNL153C, strain GIM3, stronger effect = lower value 1.04 | locus YNL183C, strain NPR1, stronger effect = lower value 0.979 | locus YNL209W, strain ssb2, stronger effect = lower value 1 | locus YNL233W, strain BNI4, stronger effect = lower value 1.02 | locus YNL248C, strain rpa49, stronger effect = lower value 0.995 | locus YNL250W, strain rad50, stronger effect = lower value 0.982 | locus YNL271C, strain bni1, stronger effect = lower value 0.972 | locus YNL298W, strain CLA4, stronger effect = lower value 0.978 | locus YNL307C, strain MCK1, stronger effect = lower value 0.982 | locus YNL322C, strain KRE1 (second series), stronger effect = lower value 0.99 | locus YNL322C, strain KRE1, stronger effect = lower value 0.998 | locus YNR049C, strain mso1, stronger effect = lower value 0.992 | locus YNR052C, strain pop2, stronger effect = lower value 0.971 | locus YOL006C, strain TOP1, stronger effect = lower value 0.969 | locus YOL012C, strain htz1 0.984 | locus YOL147C, strain pex11, stronger effect = lower value 0.986 | locus YOR001W, strain rrp6, stronger effect = lower value 0.969 | locus YOR061W, strain CKA2, stronger effect = lower value 0.988 | locus YOR069W, strain VPS5, stronger effect = lower value 0.989 | locus YOR070C, strain gyp1, stronger effect = lower value 0.981 | locus YOR080W, strain dia2, stronger effect = lower value 0.985 | locus YOR083W, strain WHI5, stronger effect = lower value 1.01 | locus YOR106W, strain vam3, stronger effect = lower value 1.01 | locus YOR136W, strain idh2, stronger effect = lower value 0.98 | locus YOR144C, strain elg1, stronger effect = lower value 0.984 | locus YOR184W, strain ser1, stronger effect = lower value 0.999 | locus YOR231W, strain MKK1, stronger effect = lower value 1.05 | locus YOR265W, strain rbl2, stronger effect = lower value 0.995 | locus YOR270C, strain vph1, stronger effect = lower value 1.04 | locus YOR290C, strain snf2, stronger effect = lower value 0.964 | locus YOR316C, strain cot1, stronger effect = lower value 0.97 | locus YPL051W, strain arl3, stronger effect = lower value 0.989 | locus YPL055C, strain LGE1, stronger effect = lower value 1.03 | locus YPL078C, strain atp4, stronger effect = lower value 1 | locus YPL106C, strain sse1, stronger effect = lower value 0.997 | locus YPL240C, strain hsp82, stronger effect = lower value 0.996 | locus YPL241C, strain CIN2, stronger effect = lower value 0.993 | locus YPL256C, strain CLN2, stronger effect = lower value 1 | locus YPR119W, strain clb2, stronger effect = lower value 0.957 | locus YPR141C, strain kar3, stronger effect = lower value 0.975 | locus YPR163C, strain tif3, stronger effect = lower value 0.984 | locus YPR167C, strain met16, stronger effect = lower value 0.951 | strain wtn01, stronger effect = lower value 0.954
